# Screening results (PubChem)
# A selection: hits, their analogues and other compounds. The true share with any hit is near 3.3%.
# TPT1 inhibitor: C. albicans TPT1 enzyme inhibition. recombinant caTPT1, FP RNA substrate dephosphorylation. inhibition, % at 5 µM. 300,000 tested, 0.81% active. AID 1962;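 active = inhibition above the mean of all tested compounds plus 3 SD, set per screening campaign, cut at about 24% in these data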;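 also: plate controls were DMSO alone for no effect and ferristatin control at 100 nM for full effect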
# NRP1-CendR mod: NRP-1/CendR interaction modulation; FAM-RPARPAR peptide binding to NRP-1, fluorescence polarization; 360,000 tested, 0.85% active; inhibition, % at 25 µM; O14786;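 active = inhibition or corrected inhibition above about 18%, plus a signal ratio from 0.5 to 1.5, limit read from the data, passing the limit was not always enough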
# Target sequence (O14786 whole entry, looked up): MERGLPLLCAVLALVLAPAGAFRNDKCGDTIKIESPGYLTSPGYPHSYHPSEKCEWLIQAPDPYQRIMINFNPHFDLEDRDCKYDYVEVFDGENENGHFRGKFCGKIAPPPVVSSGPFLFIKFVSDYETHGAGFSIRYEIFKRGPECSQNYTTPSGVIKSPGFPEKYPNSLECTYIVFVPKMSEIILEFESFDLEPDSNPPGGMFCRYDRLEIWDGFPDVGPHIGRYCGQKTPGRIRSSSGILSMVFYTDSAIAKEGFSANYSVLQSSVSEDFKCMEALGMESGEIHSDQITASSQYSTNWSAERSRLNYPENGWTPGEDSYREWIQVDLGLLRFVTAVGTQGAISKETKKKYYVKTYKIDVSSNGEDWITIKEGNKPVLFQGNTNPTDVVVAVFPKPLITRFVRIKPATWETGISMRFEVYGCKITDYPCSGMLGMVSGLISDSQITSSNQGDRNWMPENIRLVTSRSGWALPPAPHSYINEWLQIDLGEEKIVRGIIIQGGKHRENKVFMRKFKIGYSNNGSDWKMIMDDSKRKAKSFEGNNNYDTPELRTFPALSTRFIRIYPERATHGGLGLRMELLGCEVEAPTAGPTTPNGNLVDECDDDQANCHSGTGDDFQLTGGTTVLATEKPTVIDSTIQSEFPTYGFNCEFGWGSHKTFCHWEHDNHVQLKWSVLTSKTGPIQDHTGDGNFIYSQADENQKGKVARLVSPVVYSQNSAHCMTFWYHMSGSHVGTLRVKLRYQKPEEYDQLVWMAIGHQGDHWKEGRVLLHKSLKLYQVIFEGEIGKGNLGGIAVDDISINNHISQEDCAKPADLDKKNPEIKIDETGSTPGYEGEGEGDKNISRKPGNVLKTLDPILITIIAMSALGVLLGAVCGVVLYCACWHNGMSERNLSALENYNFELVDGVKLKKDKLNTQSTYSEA
# PHOSPHO1 inh: PHOSPHO1 (human) inhibition | Q8TCT1 | recombinant PHOSPHO1, absorbance phosphatase assay | inhibition, % at 13.3 µM | 290,000 tested, 1.1% active; in the data active = inhibition above about 60%
# Rpn11 inh: blocks the human proteasome subunit Rpn11; human 26S proteasome, Ub4-pepOG fluorescence polarization; 20S core pre-blocked with epoxomicin; inhibition, % at 20 µM; 360,000 tested, 0.59% active; AID 588493;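 active = inhibition at 20 µM, scaled to each plate's controls, above about 33%, limit read from the data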
# Fh CTSL1 inh: blocks F. hepatica cathepsin L1 in PFM18AAP counter-screen; recombinant F. hepatica cathepsin L1, Z-Leu-Arg-MCA fluorescence; inhibition, % at 5.96 µM; 300,000 tested, 0.49% active; AID 1906;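 active = inhibition above the mean of all tested compounds plus 3 SD, set per screening campaign, cut at about 17% in these data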;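 also: 0% = plate median of test compound wells and 100% = 1 µM Z-Phe-Ala-diazomethylketone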
# HNF4A DNA FP: change in binding of human HNF4 alpha to DNA; HNF4a-FITC DNA binding, fluorescence polarization, 1 h; 360,000 tested, 0.3% active; P41235; activity change, % at 10 µM; in the data active = activity change above about 30%, passing the limit was not always enough
# Starred values were filed as active, the others as inactive; . = not tested or not shown.
SMILES,TPT1 inhibitor,NRP1-CendR mod,PHOSPHO1 inh,Rpn11 inh,Fh CTSL1 inh,HNF4A DNA FP
O=C(NC1CCCCC1)C(c1ccccc1F)n1c(=O)c(-c2ccco2)nc2ccccc21 (centres undefined),.,-37.9,.,.,.,34.4*
CCOc1ccc(C(=O)NC2CCN(C(=S)NCc3ccco3)CC2)cc1,1.2,25.5*,3.5,-1.8,3.3,2.9
Cc1cc(C)n(CC(=O)NNC(=O)c2ccc(OC(F)(F)F)cc2)n1,.,-1.3,.,-3.2,.,3.4
CCOC(=O)CSC1=C(C#N)C(=O)NC2(CCCCC2)S1,-1.5,-6.5,97.9*,1.5,1.3,1.8
Cc1c(NC(=O)CSCc2c(F)cccc2Cl)c(=O)n(-c2ccccc2)n1C,0.1,.,-26.2,.,-2.4,.
CCN1CCN(C(c2cc3cccc(C)c3[nH]c2=O)c2nnnn2Cc2ccccc2)CC1 (centres undefined),-0.3,38.9*,28.5,-8.0,2.2,0.4
Cc1noc(C)c1CN1C(=O)NC(Cc2ccccc2)(Cc2ccccc2)C1=O,-3.8,15.4,-5.7,-5.1,-0.4,0.8
CCOC(=O)c1[nH]c(C)c(C(=O)NCC2CCCO2)c1C (centres undefined),-0.6,22.3*,-20.1,-5.0,2.1,-3.5
CC(C)c1ccc(O)c(NC(=O)c2cncc(Br)c2)c1,2.5,-12.9,21.1,3.0,1.9,7.7
CCc1n[nH]c(=S)n1/N=C/c1cc(OC)cc([N+](=O)[O-])c1O,-1.1,47.0*,-102.8,-25.5,-0.4,6.9
CC1=C(C(=O)Nc2ccccc2)C(c2ccncc2)C(C#N)=C(SCC(=O)Nc2ccccc2)N1 (centres undefined),2.8,8.0,70.8*,5.6,-1.0,-0.5
CC1CCN(C(=O)c2[nH]cnc2C(=O)NC2CCN(C(=O)OC(C)(C)C)CC2)CC1,.,29.2*,.,-5.0,.,-3.1
S=C(NCCCNC(=S)Nc1ccccc1)Nc1ccccc1,-5.2,47.5*,0.3,-9.9,-2.4,2.7
COc1cc(NC(=O)CC[C@H]2O[C@@H](n3cnc4c(NC(=O)c5ccccc5)ncnc43)[C@H](O)[C@@H]2O)cc(OC)c1OC,.,9.1,.,-9.4,.,-1.9
O=C(OCc1cc(=O)n2c(n1)sc1ccccc12)c1ccc2c(=O)n3c(nc2c1)CCC3,-1.5,-4.7,35.3,8.0,-0.1,-38.6
Cc1ccc(N(C(=O)CCl)C(C(=O)NC2CCCCC2)c2cccnc2)cc1C (centres undefined),-1.9,.,-21.1,.,17.6*,.
CCCn1c(SCC(=O)c2ccc(CC)cc2)n[nH]c1=O,-2.5,4.3,82.4*,-3.8,4.5,-0.8
CCN(CC)c1ccc(/C=N/NC(=O)c2ccc3nc[nH]c3c2)cc1,-4.0,2.8,10.0,-9.0,4.4,0.9
CCN(C(=O)c1ccc2c(=O)n3c(nc2c1)CCCCC3)c1cc(OC)ccc1OC,1.0,15.1,64.9*,-5.2,0.0,4.9
COc1ccc(CN2CCc3ccccc3C2)cc1Br,-0.4,-0.6,.,8.3,-1.0,-0.7
COc1ccc(N=Cc2nc(-c3ccccc3)oc2OC(=O)c2ccccc2)cc1,3.4,5.9,8.7,8.5,22.0*,4.3
CC(C)CN(CCNC(=O)CN1C(=O)COc2ccc(S(=O)(=O)N3CCC(C)CC3)cc21)CC(C)C,-2.5,10.0,20.7,-5.7,19.9*,1.2
O=C(OCC(=O)N1CCCCC1)c1ccc2c(c1)C(=O)N(Cc1ccco1)C2=O,.,5.0,.,2.6,.,-2.1
COc1ccc(NC(=O)c2cc(S(=O)(=O)N3CCOCC3)cs2)cc1,-2.2,6.4,21.6,-4.5,-3.1,2.1
CCN(CC)c1ccc(C(=C2C=CC(=[N+](CC)CC)C=C2)c2ccc(N(CC)CC)cc2)cc1,.,30.2*,.,3.0,.,1.0
SMILES,TPT1 inhibitor,NRP1-CendR mod,PHOSPHO1 inh,Rpn11 inh,Fh CTSL1 inh,HNF4A DNA FP
Cc1[nH]c(=O)nc(NN=Cc2ccc(Cl)cc2)c1C(=O)Nc1ccc(Cl)cc1,.,-9.6,.,2.4,.,4.5
C=CCNc1nc(-c2ccc(Cl)cc2)cs1,-0.9,7.3,-1.6,-6.6,24.5*,-1.8
COC(=O)c1ccc2nc(NC(=O)CN3C(=O)CCC3=O)sc2c1,-1.6,-1.4,70.6*,3.7,-1.3,-2.0
CC(NC(=O)CSc1ccc(S(=O)(=O)N2CCOCC2)cn1)c1ccc(Cl)cc1Cl (centres undefined),.,6.1,.,4.2,.,2.5
Cc1ccc(OCC(=O)NCCc2nc3ccccc3[nH]2)c(C)c1,-3.8,-1.4,61.2*,3.4,2.2,-1.4
CN(C)c1ccc(/C=N/NC(=O)c2ccc3nc[nH]c3c2)cc1,-1.2,-2.0,23.1,-6.5,20.9*,2.8
CC1(C(=O)NCc2ccccc2)CCC(=O)N1CCOc1ccccc1 (centres undefined),.,11.1,.,-1.4,.,-1.9
Cc1ccc(F)cc1C(=O)N1CCCCC1c1cc(C(=O)NCc2ccccc2)no1 (centres undefined),.,21.6*,.,0.1,.,1.5
Cc1ccccc1OCC(=O)Nc1cccc(NC(=O)c2ccco2)c1,-6.8,11.5,56.2,-10.2,1.9,1.9
CN(Cc1ccccc1)C(=O)c1nc[nH]c1C(=O)N1CCN(c2ccccc2)CC1,.,8.7,.,0.1,.,-3.6
Cc1ccc(-c2nnc(SCC(=O)O)n2N)cc1,-0.4,-8.9,24.5,-3.9,0.4,5.0
CN(C)c1ccc(Nc2nc(-c3cccnc3)cs2)cc1,-0.6,7.8,81.4*,3.4,-3.9,0.6
COc1ccc(CCNC(=O)COc2cccc(-n3cnnn3)c2)cc1,.,17.7*,.,-7.2,.,4.0
CC(=O)c1cccc(N2Cc3ccccc3C2=NC(=O)CCl)c1,-0.8,-5.2,3.5,7.8,77.2*,2.8
CCCCc1c(O)nc(SCCN(C)C)n(-c2ccccc2)c1=O,-4.3,-2.7,29.8,-0.2,-1.1,0.5
Cc1c(C(=O)N2CCC[C@H]2C(N)=O)oc2c(F)cccc12,.,2.8,24.1,-0.9,.,1.1
O=C(COc1nncc2ccccc12)NCC(F)(F)F,0.5,-12.0,21.0,2.5,6.2,3.4
NC(=O)c1ccc(NC(=O)COc2coc(CN3CCc4ccccc4C3)cc2=O)cc1,-1.0,9.3,.,-3.6,6.4,-3.0
O=C(NCc1cc(C(F)(F)F)cc(C(F)(F)F)c1)C1CC(c2ccccc2F)=NO1 (centres undefined),-0.2,27.7*,.,-6.9,2.5,-1.1
Cc1cc(NC(=O)c2cccc(C)c2[N+](=O)[O-])no1,-3.6,-8.4,-29.4,1.1,-0.6,-3.2
S=C(Nc1ccc2nsnc2c1)N1CCCCCC1,-38.1,44.6*,46.6,-28.7,107.5*,-10.4
Nc1ccc2c(c1)C(=O)C(=O)c1ccccc1-2,3.5,15.0,62.5*,-0.1,112.2*,1.9
NC1=NC(c2ccccc2Cl)n2c(nc3ccccc32)N1 (centres undefined),2.7,-13.7,-13.4,-9.8,1.2,0.9
